Reference: the supplement of paper PMC8728848
Many of the other results were omitted from the sample, so the strongest signals are more common in it than they were.

Experiments:
Experiment in all cases: glycan array binding signal (z-score within array); higher = stronger binding
Conditions in all cases: glycan notation: IUPAC condensed, linker removed
[1] = target: Gal(b1-4)GlcNAc(b1-3)Gal(b1-4)GlcNAc(b1-2)[Gal(b1-4)GlcNAc(b1-3)Gal(b1-4)GlcNAc(b1-6)]Man(a1-6)[Gal(b1-4)GlcNAc(b1-3)Gal(b1-4)GlcNAc(b1-2)Man(a1-3)]Man(b1-4)GlcNAc(b1-4)[Fuc(a1-6)]GlcNAc
Procedure, shortened: (§1)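 Glycan array data were curated from 3228 arrays in the Consortium for Functional Glycomics database and kept only where the protein sequence was available. Glycan names were converted to IUPAC-condensed notation, and columns mapping to the same glycan were averaged. The binding signal is a within-array Z-score, averaged across arrays of the same protein sequence at different concentrations or buffers and across linkers. Negative Z-scores can be read as non-binding.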

[2] = target: Gal(b1-4)GlcNAc(b1-3)Gal(b1-4)GlcNAc(b1-3)Gal(b1-4)GlcNAc(b1-3)Gal(b1-4)GlcNAc(b1-2)Man(a1-3)[Gal(b1-4)GlcNAc(b1-3)Gal(b1-4)GlcNAc(b1-3)Gal(b1-4)GlcNAc(b1-3)Gal(b1-4)GlcNAc(b1-2)Man(a1-6)]Man(b1-4)GlcNAc(b1-4)[Fuc(a1-6)]GlcNAc
Procedure, shortened: as §1

[3] = target: Gal(b1-4)GlcNAc(b1-3)Gal(b1-4)GlcNAc(b1-3)Gal(b1-4)GlcNAc(b1-3)Gal(b1-4)GlcNAc(b1-3)Gal(b1-4)GlcNAc(b1-2)Man(a1-3)[Gal(b1-4)GlcNAc(b1-3)Gal(b1-4)GlcNAc(b1-3)Gal(b1-4)GlcNAc(b1-3)Gal(b1-4)GlcNAc(b1-3)Gal(b1-4)GlcNAc(b1-2)Man(a1-6)]Man(b1-4)GlcNAc(b1-4)GlcNAc
Procedure, shortened: as §1

[4] = target: Gal(b1-4)GlcNAc(b1-3)Gal(b1-4)GlcNAc(b1-3)Gal(b1-4)GlcNAc(b1-3)Gal(b1-4)GlcNAc(b1-3)Gal(b1-4)GlcNAc(b1-3)Gal(b1-4)GlcNAc(b1-2)Man(a1-3)[Gal(b1-4)GlcNAc(b1-3)Gal(b1-4)GlcNAc(b1-3)Gal(b1-4)GlcNAc(b1-3)Gal(b1-4)GlcNAc(b1-3)Gal(b1-4)GlcNAc(b1-3)Gal(b1-4)GlcNAc(b1-2)Man(a1-6)]Man(b1-4)GlcNAc(b1-4)GlcNAc
Procedure, shortened: as §1

Gal3S(b1-4)Glc6S = target: Gal3S(b1-4)Glc6S
Procedure, shortened: as §1

Gal4S6S(b1-4)GlcNAc = target: Gal4S6S(b1-4)GlcNAc
Procedure, shortened: as §1

Gal6S(b1-4)Glc6S = target: Gal6S(b1-4)Glc6S
Procedure, shortened: as §1

Gal6S(b1-4)GlcNAc6S = target: Gal6S(b1-4)GlcNAc6S
Procedure, shortened: as §1

[5] = target: GalNAc(b1-3)Gal(a1-6)Gal(b1-4)Glc
Procedure, shortened: as §1

[6] = target: GalNAc(b1-4)GlcNAc(b1-2)Man
Procedure, shortened: as §1

[7] = target: GalNAc(b1-4)GlcNAc(b1-2)Man(a1-3)[GalNAc(b1-4)GlcNAc(b1-2)Man(a1-6)]Man(b1-4)GlcNAc(b1-4)GlcNAc
Procedure, shortened: as §1

[8] = target: GlcNAc(a1-4)Gal(b1-4)GlcNAc(b1-3)Gal(b1-4)Glc
Procedure, shortened: as §1

[9] = target: GlcNAc(b1-3)Gal(b1-4)GlcNAc(b1-3)Gal(b1-4)GlcNAc(b1-3)Gal(b1-4)GlcNAc(b1-3)Gal(b1-4)GlcNAc(b1-2)Man(a1-3)[GlcNAc(b1-3)Gal(b1-4)GlcNAc(b1-3)Gal(b1-4)GlcNAc(b1-3)Gal(b1-4)GlcNAc(b1-3)Gal(b1-4)GlcNAc(b1-2)Man(a1-6)]Man(b1-4)GlcNAc(b1-4)[Fuc(a1-6)]GlcNAc
Procedure, shortened: as §1

GlcNAc(b1-3)Man = target: GlcNAc(b1-3)Man
Procedure, shortened: as §1

[10] = target: Man(a1-2)Man(a1-3)[Man(a1-2)Man(a1-6)]Man
Procedure, shortened: as §1

[11] = target: Man(a1-2)Man(a1-6)[Man(a1-3)]Man(a1-6)[Man(a1-2)Man(a1-2)Man(a1-3)]Man(b1-4)GlcNAc(b1-4)GlcNAc
Procedure, shortened: as §1

[12] = target: Neu5Ac(a2-3)Gal(b1-3)GlcNAc
Procedure, shortened: as §1

[13] = target: Neu5Ac(a2-3)Gal(b1-4)GlcNAc(b1-2)Man(a1-3)[Neu5Ac(a2-3)Gal(b1-4)GlcNAc(b1-2)Man(a1-6)]Man(b1-4)GlcNAc(b1-4)[Fuc(a1-6)]GlcNAc
Procedure, shortened: as §1

[14] = target: Neu5Ac(a2-3)Gal(b1-4)GlcNAc(b1-2)[Neu5Ac(a2-3)Gal(b1-4)GlcNAc(b1-6)]Man(a1-6)[Neu5Ac(a2-3)Gal(b1-4)GlcNAc(b1-2)Man(a1-3)][GlcNAc(b1-4)]Man(b1-4)GlcNAc(b1-4)GlcNAc
Procedure, shortened: as §1

[15] = target: Neu5Ac(a2-3)Gal(b1-4)GlcNAc(b1-3)Gal(b1-4)GlcNAc
Procedure, shortened: as §1

[16] = target: Neu5Ac(a2-3)Gal(b1-4)GlcNAc(b1-3)Gal(b1-4)GlcNAc(b1-2)Man(a1-3)[Neu5Ac(a2-3)Gal(b1-4)GlcNAc(b1-3)Gal(b1-4)GlcNAc(b1-2)Man(a1-6)]Man(b1-4)GlcNAc(b1-4)GlcNAc
Procedure, shortened: as §1

[17] = target: Neu5Ac(a2-3)Gal(b1-4)GlcNAc(b1-3)Gal(b1-4)GlcNAc(b1-3)GalNAc
Procedure, shortened: as §1

[18] = target: Neu5Ac(a2-3)Gal(b1-4)GlcNAc(b1-3)Gal(b1-4)GlcNAc(b1-3)[Neu5Ac(a2-3)Gal(b1-4)GlcNAc(b1-3)Gal(b1-4)GlcNAc(b1-6)]GalNAc
Procedure, shortened: as §1

[19] = target: Neu5Ac(a2-3)Gal(b1-4)GlcNAc(b1-6)[Gal(b1-3)]GalNAc
Procedure, shortened: as §1

[20] = target: Neu5Ac(a2-3)Gal(b1-4)[Fuc(a1-3)]GlcNAc(b1-3)Gal(b1-4)[Fuc(a1-3)]GlcNAc(b1-3)Gal(b1-4)[Fuc(a1-3)]GlcNAc
Procedure, shortened: as §1

[21] = target: Neu5Ac(a2-3)Gal(b1-4)[Fuc(a1-3)]GlcNAc(b1-3)GalNAc
Procedure, shortened: as §1

Neu5Ac(a2-3)GalNAc = target: Neu5Ac(a2-3)GalNAc
Procedure, shortened: as §1

[22] = target: Neu5Ac(a2-3)[GalNAc(b1-4)]Gal(b1-4)Glc
Procedure, shortened: as §1

[23] = target: Neu5Ac(a2-6)Gal(b1-4)GlcNAc(b1-3)GalNAc
Procedure, shortened: as §1

[24] = target: Neu5Ac(a2-6)GalNAc(b1-4)GlcNAc
Procedure, shortened: as §1

[25] = target: Neu5Ac(a2-6)GlcNAc(b1-4)GlcNAc
Procedure, shortened: as §1

[26] = target: Neu5Ac(a2-8)Neu5Ac(a2-8)Neu5Ac
Procedure, shortened: as §1

[27] = target: Neu5Ac(a2-8)Neu5Gc(a2-3)Gal(b1-4)GlcNAc
Procedure, shortened: as §1

[28] = target: Neu5Gc(a2-3)Gal(b1-3)GlcNAc
Procedure, shortened: as §1

B1: PX14379A-bvu-539-28-539 (Bacteroides vulgatus) (protein)
chain: EPYSEIIEEDYVPTEADEIALLATTYSQLRFVMDWYGLFDLQEESGDVIVTPTRPNGWDDGGTYKQMHKHTWDNQQGQPQSIWDYCYKGIANANKILKRADEGFFTEESKPKVVAEVKGVRALWYSILCDTHGNIPIQTSFSEEVPVQSTRKQVFDFIINELKEVMPNLPTEVNKSTYGRLTQWGAKCLMARMYLNAGVYTGTPMWNECLEQCNDIINSGLFSLETNYTDIFKTENSGCVETIFAIPYDEVYNEGDNNGPVFGAHMKFLSSNSRKVFNMQTTPWGGSAANPQFINSYDPDDMRLKYTWLQGDQYSPDGVLITTFPNKLPSIYKTDTDDGYRVGKYEIKVGAKSLLSNDFPYFRYTEVLLMKAECLLRLGQNETEAAHIVSQIRERAFRESAHPEKATVDAAWLKGDTHINYGTLDEKGQIDDAGNTEVVELGGLYDEWGWEFAAEARRRTDMIRFGTYQKKSWFNHTPTANDLNGNSILFPIHLDHLNTNPNLQQNPGYAGK
glycan array binding signal (z-score) [1]: 7.27
glycan array binding signal (z-score) [2]: 0.984
glycan array binding signal (z-score) [3]: 9.41
glycan array binding signal (z-score) [4]: 0.819
glycan array binding signal (z-score) (Gal3S(b1-4)Glc6S): -0.224
glycan array binding signal (z-score) (Gal4S6S(b1-4)GlcNAc): -0.533
glycan array binding signal (z-score) (Gal6S(b1-4)Glc6S): -0.28
glycan array binding signal (z-score) (Gal6S(b1-4)GlcNAc6S): -0.175
glycan array binding signal (z-score) [5]: 2.98
glycan array binding signal (z-score) [6]: -0.549
glycan array binding signal (z-score) [7]: -0.102
glycan array binding signal (z-score) [8]: -0.444
glycan array binding signal (z-score) [9]: 3.83
glycan array binding signal (z-score) (GlcNAc(b1-3)Man): -0.278
glycan array binding signal (z-score) [10]: -0.377
glycan array binding signal (z-score) [11]: -0.361
glycan array binding signal (z-score) [12]: -0.439
glycan array binding signal (z-score) [13]: -0.571
glycan array binding signal (z-score) [14]: -0.378
glycan array binding signal (z-score) [15]: -0.185
glycan array binding signal (z-score) [16]: 0.342
glycan array binding signal (z-score) [17]: -0.138
glycan array binding signal (z-score) [18]: -0.132
glycan array binding signal (z-score) [19]: -0.388
glycan array binding signal (z-score) [20]: -0.35
glycan array binding signal (z-score) [21]: 5.8
glycan array binding signal (z-score) (Neu5Ac(a2-3)GalNAc): -0.249
glycan array binding signal (z-score) [22]: -0.297
glycan array binding signal (z-score) [23]: -0.204
glycan array binding signal (z-score) [24]: -0.211
glycan array binding signal (z-score) [25]: -0.56
glycan array binding signal (z-score) [26]: -0.382
glycan array binding signal (z-score) [27]: 7.1
glycan array binding signal (z-score) [28]: -0.228
